Results published in PubChem BioAssay AID1851 (National Center for Advancing Translational Sciences (NCATS), 2009).
“And” between values parts separate entries of the source, which are not always exact repeats. Equal entries are not always repeated. Hit rate of the full screen: of about 16,000 compounds, about 4,000 (25%) were called active. Not shown: some 26% with an inconclusive outcome. Calls come from the whole dose curve; as a rule, active = well fitted curve in the direction sought with a large enough effect; inconclusive = small, poorly fitted or top-dose-only effect, or effect the other way; inactive = no such curve, though single readings can be large or run the other way. A selection follows. More than one record can exist for a structure, and the calls need not agree.

These compounds were tested against Cytochrome P450 2C9 (Homo sapiens) (UniProt P11712) (assay: Cytochrome panel assay with activity outcomes). Details: recombinant CYP, pro-luciferin dealkylation, luminescence, p450-cyp2c9; series mostly up to 57.1 µM; activity, negative = inhibition: at the top concentration.
% is set by controls: 0 for no effect and ±100 for the full control effect.

Cytochrome P450 2C9 (Homo sapiens), sequence (P11712 whole entry, looked up): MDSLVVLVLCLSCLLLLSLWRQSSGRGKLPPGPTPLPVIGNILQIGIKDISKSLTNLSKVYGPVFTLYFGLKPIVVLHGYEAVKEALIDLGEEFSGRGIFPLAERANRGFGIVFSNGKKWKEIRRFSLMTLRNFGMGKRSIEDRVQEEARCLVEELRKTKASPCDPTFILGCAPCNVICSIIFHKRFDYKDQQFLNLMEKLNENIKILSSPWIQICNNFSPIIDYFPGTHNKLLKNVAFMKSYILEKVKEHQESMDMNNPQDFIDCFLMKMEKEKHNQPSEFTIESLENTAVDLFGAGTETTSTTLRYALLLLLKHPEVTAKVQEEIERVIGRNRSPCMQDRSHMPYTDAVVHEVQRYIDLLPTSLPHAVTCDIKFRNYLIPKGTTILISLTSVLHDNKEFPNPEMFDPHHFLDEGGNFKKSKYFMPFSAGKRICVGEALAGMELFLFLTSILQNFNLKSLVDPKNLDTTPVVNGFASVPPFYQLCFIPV

Question: `CCN(CC)[C@@H](C)CN1c2ccccc2Sc2ccccc21` was tested. Which activity, negative = inhibition did it give?
Answer: -14.4% [at 25.6 µM] (inactive)

Question: How did the AC50 turn out when `O=c1c(-c2cccs2)nc2cnc(Oc3cccc(Cl)c3)nc2n1C[C@H]1CCCO1` was run?
Answer: 3.16 µM (active)

Question: For `Cc1cnc(CNc2ncnc3ccc(-c4cccc(C#N)c4)cc23)cn1`, which activity, negative = inhibition is on record?
Answer: -16.4% [at 2.29 µM] (inactive)

Question: With `CCCCOc1ccc(S(=O)(=O)Nc2cccnc2)cc1` as the compound, how does the AC50 read?
Answer: 1.26 µM (active)

Question: `Cc1ccc(-c2nnc(-c3ccc(NC(=O)c4cccs4)cc3)o2)cc1` was tested. Which AC50 did it give?
Answer: 5.01 µM (active)

Question: How did the AC50 turn out when `COCC(=O)N1CCC2(CCN(Cc3ccncc3)CC2)CC1` was run?
Answer: 0.398 µM (active)

Question: How did the “activity, negative = inhibition” value turn out when `CCOC(=O)C1(C(=O)O)NC(=O)CC1c1ccccc1` (stereo not given) was run?
Answer: -28.6% (inactive)

Question: For `O=C(O)CCSCc1ccccc1`, which activity, negative = inhibition is on record?
Answer: 24.2% [at 11.4 µM] (inactive)

Question: For `CNc1c2c(nn1C)CCCC2`, which AC50 is on record?
Answer: inactive

Question: With `CC1=C(\C=C/C(C)=C/C=C\C(C)=C\C(=O)O)C(C)(C)CCC1` as the compound, how does the AC50 read?
Answer: 10 µM (active) and inactive

Question: For `COc1ccccc1CNc1cc(-c2ccc(C(=O)N(C)C)cc2)ncn1`, which activity, negative = inhibition is on record?
Answer: 10% [at 2.29 µM] (inactive)

Question: How did the “activity, negative = inhibition” value turn out when `Cc1nc(SCC(=O)NCCc2ccc(Cl)cc2)nc(C)c1C` was run?
Answer: -28% (inactive)

Question: `Cc1ccc(Cl)c(Nc2ccccc2C(=O)O)c1Cl` was tested. Which AC50 did it give?
Answer: 7.94 µM (active) and 1.26 µM (active)

Question: With `COc1ccc(Cc2nnc(NC(=O)c3ccco3)s2)cc1` as the compound, how does the AC50 read?
Answer: 2.82 µM (active)

Question: How did the activity, negative = inhibition turn out when `O=S(=O)(O)[C@@H](c1ccccc1)[C@@H](O)c1ccccc1` was run?
Answer: 3.25% [at 11.4 µM] (inactive)

Question: `CCOC(=O)c1[nH]c(C)c(/C(O)=C2\C(=O)C(=O)N(CCN3CCOCC3)C2c2cccs2)c1C` (stereo not given) was tested. Which “activity, negative = inhibition” value did it give?
Answer: -25.1% (inactive)

Question: With `C1CCC(N=C(NC23CC4CC(CC(C4)C2)C3)N2CCOCC2)CC1` as the compound, how does the “activity, negative = inhibition” value read?
Answer: 11.7% (inactive)

Question: How did the AC50 turn out when `CCC1=NN(C(=O)CCc2ccccc2)C(O)(C(F)(F)F)C1` (stereo not given) was run?
Answer: 4.47 µM (active)

Question: With `O=C(Nc1ccc(Cl)cc1Cl)c1cccc(N2C(=O)C=CC2=O)c1` as the compound, how does the AC50 read?
Answer: 11.2 µM (active)

Question: With `CCCOc1ccc(N2C(=O)CC(S/C(N)=N/N=C(\C)c3cccs3)C2=O)cc1` (stereo not given) as the compound, how does the AC50 read?
Answer: 4.47 µM (active)

Question: With `CNC(=O)c1sc(SC)cc1-c1ccc(Cl)cc1` as the compound, how does the AC50 read?
Answer: 5.62 µM (active)

Question: `CCN1CCN(c2cc(=O)n(-c3cc(Cl)ccc3C)c(=O)[nH]2)CC1` was tested. Which “activity, negative = inhibition” value did it give?
Answer: 7.49% (inactive)

Question: Which AC50 does the source give for `Cc1cc(O)c(/C=N/Nc2cccc(Cl)c2)c(=O)o1` here?
Answer: 3.16 µM (active)

Question: With `CCOC(=O)NC(=O)CSc1nc2ccc(OCC)cc2[nH]1` as the compound, how does the “activity, negative = inhibition” value read?
Answer: -28.6% (inactive)

Question: With `Cc1oc(-c2ccccc2F)nc1CSCC(=O)NCc1ccc2c(c1)OCO2` as the compound, how does the AC50 read?
Answer: 4.47 µM (active)

Question: With `C[C@@H]1CC[C@@H]2C(=O)N3[C@@H](CC[C@@H](C)[C@@H]3c3ccc(-c4ccco4)cc3)C(=O)N2[C@H]1c1ccc(-c2ccco2)cc1` as the compound, how does the activity, negative = inhibition read?
Answer: -27.5% [at 11.4 µM] (inactive)

Question: How did the AC50 turn out when `O=C1CC(SC(=Nc2ccccc2)Nc2ccccc2)C(=O)N1c1cccc(Cl)c1` (stereo not given) was run?
Answer: 3.55 µM (active)

Question: Which “activity, negative = inhibition” value does the source give for `O=C(c1cnccn1)N1CCC2(CCN(Cc3nccs3)CC2)CC1` here?
Answer: 6.72% (inactive)

Question: With `COC(=O)C/C=C\[C@@H](C)[C@@H](/C=N\O[C@@H](C)c1cn([C@H]2COC[C@H]2O)nn1)OC` as the compound, how does the activity, negative = inhibition read?
Answer: -15.9% [at 11.4 µM] (inactive)

Question: `Cc1ccc(C(=O)N/N=C/c2ccc(S(=O)(=O)O)o2)c(Cl)c1` was tested. Which “activity, negative = inhibition” value did it give?
Answer: -29.6% (inactive)

Question: Which activity, negative = inhibition does the source give for `CCN(CC)CCOC(=O)[C@@H](c1ccccc1)C1CCCCC1` here?
Answer: -9.95% [at 25.6 µM] (inactive)

Question: For `C/C(=N\NC(=O)c1cccc(F)c1)c1ccc(Br)s1`, which “activity, negative = inhibition” value is on record?
Answer: 20.8% (inactive)

Question: With `O=C(CSc1nc2ccccc2c2ccccc12)c1ccccc1` as the compound, how does the activity, negative = inhibition read?
Answer: -1.33% [at 11.4 µM] (inactive)

Question: Which activity, negative = inhibition does the source give for `CN(C)C(=O)c1ccc(-c2nccc(-n3ccnc3)n2)cc1` here?
Answer: 17.2% [at 2.29 µM] (inactive)

Question: For `O=C(Cc1ccccc1)N/N=C/c1ccccc1OCc1ccc(Cl)cc1`, which AC50 is on record?
Answer: 7.94 µM (active)

Question: `CC1(C(=O)CSc2nc3ccccc3s2)CCC(=O)O1` (stereo not given) was tested. Which “activity, negative = inhibition” value did it give?
Answer: -21.7% (inactive)

Question: `CON/C=C(\C=Nc1ccccc1)c1ncc(C(F)(F)F)cc1Cl` was tested. Which AC50 did it give?
Answer: 7.94 µM (active)

Question: `O=S(=O)(c1ccccc1)N1CCC[C@@]2(CCN(c3ccncc3)C2)C1` was tested. Which AC50 did it give?
Answer: 15.8 µM (active)

Question: With `CCCC(O)(CCC)C(=O)NN1CCCCC1` as the compound, how does the AC50 read?
Answer: inactive

Question: `C=C1CCO[C@@]2([C@H](O)[C@@](C)(O)CO)NC(=O)[C@]1(O)NC2=O` was tested. Which activity, negative = inhibition did it give?
Answer: 5.79% [at 11.4 µM] (inactive)

Question: With `N[C@H](C(=O)O)c1ccc(O)c(C(=O)O)c1` as the compound, how does the “activity, negative = inhibition” value read?
Answer: 7.54% (inactive)

Question: With `O=C(CSC1=NCCN1)Nc1ccccc1` as the compound, how does the “activity, negative = inhibition” value read?
Answer: 2.48% [at 11.4 µM] (inactive)

Question: Which activity, negative = inhibition does the source give for `CCOC(=O)N/N=C1/C[C@@H](O)[C@@H](O)[C@@H]2[C@@H]3C(=O)N(Cc4ccccc4)C(=O)[C@H]3CC[C@@H]12` here?
Answer: 23.5% [at 11.4 µM] (inactive)

Question: `COC(=O)/C(=C\C(=O)c1ccccc1)Nc1cccc(C(F)(F)F)c1` was tested. Which AC50 did it give?
Answer: 15.8 µM (active)

Question: How did the activity, negative = inhibition turn out when `CC1(C)OC[C@@H]2O[C@H](n3cnc4c(N)nc(Cl)nc43)[C@@H](OS(C)(=O)=O)[C@@H]2O1` was run?
Answer: 2.13% [at 11.4 µM] (inactive)

Question: Which AC50 does the source give for `COCCN=C1Sc2nc3c(C)cccc3cc2CN1Cc1ccco1` here?
Answer: 4.47 µM (active)

Question: How did the AC50 turn out when `COC(=O)[C@@H]1C[C@H]1[C@@H](NC(=O)Oc1ccc(F)cc1)c1ccccc1` was run?
Answer: 3.98 µM (active)

Question: With `C/C(CCC(=O)OC[C@@H]1O[C@H](C#Cc2ccccc2)C=C[C@@H]1Oc1ccc(C)cc1)=N/O[C@@H](C)CN1CCCCc2nc(C)c(C)cc21` as the compound, how does the activity, negative = inhibition read?
Answer: -2.52% [at 11.4 µM] (inactive)

Question: For `COC(=O)[C@@]1(Cc2ccc(F)cc2)[C@H]2c3cc(C(=O)N4CCCC4)n(Cc4ccc(S(C)(=O)=O)cc4)c3C[C@H]2CN1C(=O)c1ccccc1`, which AC50 is on record?
Answer: 25.1 µM (active)

Question: For `COc1cccc(Nc2ncc3ncc(=O)n(CCC#N)c3n2)c1`, which “activity, negative = inhibition” value is on record?
Answer: -9.1% (inactive)

Question: Which “activity, negative = inhibition” value does the source give for `COc1ccc(-c2nc3cnc(OC)nc3n(-c3ccc(OC)cc3)c2=O)cc1` here?
Answer: 4.24% (inactive)

Question: How did the AC50 turn out when `O=C(NCCc1ccccc1)N1c2ccccc2Sc2ccccc21` was run?
Answer: 12.6 µM (active)

Question: Which activity, negative = inhibition does the source give for `C[C@H](CN(C)C)C(O)(c1ccccc1)c1ccccc1` here?
Answer: -5.45% [at 11.4 µM] (inactive)

Question: For `COCCN1CN=C(Nc2nc3ccccc3s2)NC1`, which “activity, negative = inhibition” value is on record?
Answer: -22.2% (inactive)

Question: `O=C1c2ccccc2C(=O)N1CCCCN(C(=O)c1ccc([N+](=O)[O-])cc1)c1ccc(Cl)cc1` was tested. Which AC50 did it give?
Answer: 1.78 µM (active)

Question: With `CCC(CC)C(=O)c1c[nH]c(C(=O)NCCCN2CCOCC2)c1` as the compound, how does the “activity, negative = inhibition” value read?
Answer: -7.46% (inactive)

Question: How did the “activity, negative = inhibition” value turn out when `Cc1ccc(C(=O)N/C(=C\c2ccc([N+](=O)[O-])cc2)C(=O)NCCc2ccccc2)cc1` was run?
Answer: -12.4% (inactive)

Question: Which “activity, negative = inhibition” value does the source give for `COc1ccc(C(=O)Nc2ccc(NC(=O)c3ccco3)c(Cl)c2)cc1OC` here?
Answer: -6.18% (inactive)

Question: How did the “activity, negative = inhibition” value turn out when `COc1ccc(CNCCC(c2ccc(OC(C)C)cc2)C(C)C)cc1OC` (stereo not given) was run?
Answer: -47.4% (inactive)

Question: With `FC(F)(F)c1nc(N2CCCC2)ncc1-c1nnnn1-c1ccccc1` as the compound, how does the AC50 read?
Answer: 6.31 µM (active)
